# Screening results: PubChem BioAssay, National Center for Advancing Translational Sciences (NCATS)
# This is a sample that favours compounds with a hit; in the whole collection about 7.8% have one here.
# Vaccinia mCherry = inhibitors of vaccinia virus infection (mCherry reporter signal). Vaccinia virus mCherry reporter infection, fluorescence. actives 0.63% (n = 310,000). Potency, µM (top dose mostly 36.5 µM), for inactives: at the top dose activity change, negative = inhibition, actives largely listed as inhibitors; calls by dose curve; tested in A549 cells; note: potency is the fitted concentration of half-maximal effect; nearly all actives have a fitted effect of over 35% in size
# LASV entry inh = Lassa virus entry inhibition. AID 540256. actives 1.2% (n = 300,000). Lassa virus pseudotype entry inhibition, cell reporter. Potency, µM (titrated, usually from 37.9 µM), inactives show top-dose activity change, negative = inhibition, usual class: inhibitors; calls by dose curve; tested in HEK293 cells; note: potency is the fitted concentration of half-maximal effect; nearly all actives have a fitted effect of over 50% in size
# HCMV antiviral = human cytomegalovirus inhibition. actives 4.5% (n = 410,000). AID 1259415. activity change, negative = inhibition, % at 57.5 µM. HFF cells, HCMV-luciferase reporter, 72 h; active compounds read low; in the data active = activity change below about -60%; inconclusive = no clear call, values can overlap the other calls; inactive = above about -39%
#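 Cell-based, HFFs, 1000 cells/well, 16 h 37C; cpds in DMSO + HCMV-luc, MOI 1 PFU/cell; 72 h 37C; OneGlo luminescence after 5 min RT; norm. to buffer vs Salinomycin 10uM.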
# MARV entry inh = Marburg virus entry inhibition. Marburg virus pseudotyped entry inhibition, cell reporter. Potency, µM (doses to about 37.8 µM), for the others: at the top dose activity change, negative = inhibition, hits mostly inhibitors. actives 1.8% (n = 300,000); calls by dose curve; tested in HEK293 cells; note: potency is the fitted concentration of half-maximal effect
# HCV inhibitor = inhibitors of hepatitis C virus infection. Huh7.5.1 HCVcc-Cre infection, luciferase reporter, 44 h. Potency, µM (doses to about 41.8 µM), for inactives: top-dose activity change, negative = inhibition, usual class: inhibitors. actives 3.4% (n = 340,000). AID 651820; active = well fitted inhibition curve with a large enough effect; inconclusive = small, poorly fitted or top-dose-only effect, or another doubt; inactive = no such curve, though single readings can be large or run the other way; note: potency is the fitted concentration of half-maximal effect
#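 Antiviral activity was scored by luciferase reporter output from cells infected with HCVcc-Cre (~0.5 moi) in presence of compound, 44 h infection period, cells seeded 1,000/well 4 h prior.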
# VACV Venus inh = inhibitors of vaccinia virus (Venus reporter); Vaccinia virus Venus reporter expression, fluorescence; Potency, µM (highest dose often 36.5 µM), without a hit: at the highest dose activity change, negative = inhibition, most hits filed as inhibitors; actives 0.46% (n = 330,000); AID 720580; calls by dose curve; tested in A549 cells; note: potency is the fitted concentration of half-maximal effect; nearly all actives have a fitted effect of over 30% in size
# Active calls of the source: *; i = inactive; ? = inconclusive; / = no result shown; + = active, no number; ! = not confirmed by another sample; [ ] = remark or other dose. % is set by controls: 0 for no effect and ±100 for the full control effect.
SMILES,Vaccinia mCherry,LASV entry inh,HCMV antiviral,MARV entry inh,HCV inhibitor,VACV Venus inh
Cc1ccc(C(C)C)cc1S(=O)(=O)NC1CC(C)(C)NC(C)(C)C1,-11%,?,-14,13µM*,-18%,-24%
COc1cccc(N2CCN(C(=O)c3oc4ccccc4c3NC(=O)CCc3cc(OC)no3)CC2)c1,?,-29%[46.1 µM],-61*,-20%[46.1 µM],-19%,-18%
CCC(C)Sc1ccc(-c2nc3cc(C)ccn3c2NC2CCCCC2)cc1 (stereo unspecified),-23%,/,-102*!,/,?,?
CC(C)(C)OC(=O)C[C@@H]1C/C=C\C[C@@H](CC(=O)N(CCO)Cc2ccccc2)C(=O)N2CCC[C@H]2COC1=O,-14%,/,3,/,-2%,-13%
CC(C)(C)c1ccc(OCC(=O)N2CCN(c3ncccn3)CC2)cc1,/,/,/,/,-3%,/
CC(=O)c1cc(-c2ccccc2)n(CC(=O)NC2CCCCCC2)c1C,-23%,13%[46.1 µM],+,/,/,-15%
CCCC(=O)Nc1ccc(C2C(=O)c3ccccc3C2=O)cc1,i,-50%,164,?,5µM*,-4%
COc1ccc(N2CCN(C(=O)Cn3cnc4sc(C)c(S(=O)(=O)N5CCC(C)CC5)c4c3=O)CC2)cc1,-9%,18%[46.1 µM],-2,?,/,0%
CC(C)=CCCC(C)=CCON=C1C[C@@H](O)[C@@H](O)[C@@H]2[C@H]3C(=O)N(c4cccc(Oc5ccccc5)c4)C(=O)[C@@H]3CC[C@H]12,/,/,/,26%[14.2 µM],/,/
CCCCNc1sc(S(=O)(=O)CC)nc1S(=O)(=O)c1ccc(C)cc1,-4%,-21%[46.1 µM],-11,1%[46.1 µM],/,-11%
CC(C)[C@@H]1NC(=O)[C@@H]2CSCCS(=O)(=O)N2C1=O,/,?,6,/,/,/
Cc1ccc(NC(=O)CCCn2c(=O)c3cccn3c3cccnc32)c(C)c1,-20%,-14%[46.1 µM],-15,/,/,-14%
CCCCCC(=O)Nc1cc(S(=O)(=O)N2CCCCC2)ccc1N1CCCCC1,-11%,-5%,-18,?,?,-11%
CN1CCN(c2cc(N3CCCC3)c([N+](=O)[O-])cc2F)CC1,-23%,3%,-27,11%[46.1 µM],?,-24%
Cc1ccc(C)c(CSc2c(C(C)C)cnc3c2c(=O)n(C)c(=O)n3C)c1,-2%,-11%[46.1 µM],3,/,/,-9%
CCCCCn1c(=O)c(C(=O)Nc2ccccc2N)c(O)c2ccccc21,/,/,-38,/,?,/
Fc1ccccc1Cn1c(-c2ccccc2)nc2ccccc21,4%,?,-61*,-19%[46.1 µM],/,-7%
Cn1ccc(C(=O)NCC2CCC3(CCN(Cc4ccc(F)cc4F)CC3)O2)n1 (stereo unspecified),i,/,/,/,/,-11%
CN(c1ccc(OCC(=O)Nc2nc(-c3ccccc3)cs2)cc1)S(=O)(=O)c1ccc(F)cc1,?,-24%,-24,?,10µM*,-19%
COc1ccc(S(=O)(=O)N2CCN(c3cc(-c4ccccc4)nc4ncnn34)CC2)cc1,/,?,-73*,?,10µM*,/
Cc1cccc(NC(=O)CN2c3ccccc3S(=O)(=O)c3ccccc32)c1C,-14%,16%[46.1 µM],25,/,/,-9%
O=C1NCCOC(=O)[C@@H](Cc2ccc(F)cc2)CC/C=C/C[C@@H]1CC(=O)N(CCO)Cc1ccccc1,-9%,/,-63*,/,2%,-10%
Oc1ccc2ccccc2c1/C=N/Nc1nnc(-c2ncc[nH]2)c2ccccc12,/,?,-102*,6.5µM*,3.2µM*,/
O=C(Nc1ccc(N2CCOCC2)c(Cl)c1)c1ccc2c(c1)OCCO2,/,/,-61*,/,11µM*,/
CCN(CC)CCNC(=O)c1ccc2c(=O)n3nc(Nc4ccccc4)sc3nc2c1,-11%,15%[46.1 µM],-91*,/,/,-15%
SMILES,Vaccinia mCherry,LASV entry inh,HCMV antiviral,MARV entry inh,HCV inhibitor,VACV Venus inh
CCOC(=O)c1cccc(NC(=O)CCn2cccc2)c1,/,8.9µM*,-8,-26%,-4%,-9%
COCCn1c(SCC(=O)Nc2cccnc2Cl)nc2ccccc21,/,/,?,/,-2%,/
Cc1ccn2c(NC(=O)C(C)(C)Oc3ccc(Cl)cc3)c(-c3cccs3)nc2c1,-22%,?,-60*,?,?,-23%
COc1cc2c(cc1O)[C@@H]1Cc3ccc(OC)c(O)c3CN1CC2,-3%,/,-15,/,2.5µM*,-19%
O=C(COc1ccc(S(=O)(=O)N2CCOCC2)cc1)N1CCCCCC1,12%,-11%,-85*,27%[46.1 µM],4%,0%
c1cc2ccc3ccc(CN4CCOCC4)c4ccc(c1)c2c34,i,17%,12,19%,10µM*,-21%
Cc1ccc(C)c(OCC(=O)NCCNC(=O)COc2cc(C)ccc2C)c1,/,-1%,31,-12%,?,/
COc1ccc(C(CNC(=O)c2cc3ccccc3o2)N2CCCCC2)cc1 (stereo unspecified),i,?,11,-25%[46.1 µM],16µM*,-5%
CCOc1ccc2[nH]c(=O)c(CN(CCO)Cc3nnnn3CCc3ccccc3)cc2c1,/,10%,21,1%,-12%,/
N[C@H](C(=O)O)[C@@H]1CC(Cl)=NO1,2µM*,/,/,/,/,?
Cc1ccc(S(=O)(=O)c2ccc([N+](=O)[O-])o2)cc1,?,?,-28,7.9µM*,3.5µM*,?
CC(=O)Nc1cncc(-c2ccccc2F)n1,24%,/,-96*,/,/,2%
O=C1/C(=C/c2ccccc2Cl)N2CCC1CC2,-13%,/,-67*,/,-19%,4%
CC(=O)NCCNc1nc(-c2ccccc2C(F)(F)F)nc2ccccc12,-2%,/,/,/,/,0%
COc1ccc(-c2csc(Nc3ncccc3C)n2)cc1OC,/,?,45,1%,2.2µM*,-22%
CCn1nc(C)c(CCN(C)C(=O)Nc2ccc(C)c(Cl)c2)c1C,-10%,?,19,/,/,-2%
Cc1cccc(C)c1-n1nnnc1C(c1ccnc2ccccc12)N(CCN(C)C)Cc1ccccc1 (stereo unspecified),-20%,/,11,/,/,-21%
CS(=O)(=O)c1ccccc1-c1nnc(NC(=O)c2ccc3c(c2)OCCO3)o1,-3%[7.34 µM],25%[46.1 µM],53,/,/,-3%[7.34 µM]
O=[N+]([O-])c1ccc(Cl)cc1N1CCCC1,i,29%[46.1 µM],22,10%[46.1 µM],18%,-9%
CCOC(=O)[C@]12Cc3cc(OC)c(OC)cc3[C@H]1N(Cc1ccccc1)C(=O)c1ccccc12,-7%,/,63,/,?,-23%
